Test results: the antibiotic and cytotoxicity screens of Wong et al. (2023)
Among all 39,000 compounds or so, about 3,300 (8.5%) were called active. The full list was thinned out, with actives kept by preference.

These compounds were tested on HepG2 (assay: cytotoxicity call (relative viability < 0.9)). Conditions: 10 µM.

SMILES | cytotoxicity call
CC(=O)OCCNC(=O)c1cccnc1 | inactive
Cc1noc(C)c1S(=O)(=O)N(C)C[C@H]1Oc2ccc(NC(=O)CCCN(C)C)cc2C(=O)N([C@H](C)CO)C[C@@H]1C | inactive
C[C@H]1CCCCO[C@@H](CN(C)C(=O)Nc2ccc(C(F)(F)F)cc2)[C@@H](C)CN([C@@H](C)CO)C(=O)c2cc(NS(=O)(=O)c3ccccc3)ccc2O1 | active
Cc1ccc(S(=O)(=O)N(C)C[C@@H]2OCCCC[C@@H](C)Oc3ccc(NC(=O)NC4CCCCC4)cc3C(=O)N([C@H](C)CO)C[C@H]2C)cc1 | active
C[C@H]1CN([C@@H](C)CO)C(=O)c2cc(NS(=O)(=O)c3ccccc3)ccc2O[C@@H]1CN(C)C(=O)Nc1cccc2ccccc12 | inactive
O=C(C[C@@H]1CC[C@H]2[C@@H](COC[C@@H](O)CN2C(=O)Nc2ccc(Cl)cc2)O1)NC1Cc2ccccc2C1 | inactive
C[C@@H]1CN([C@H](C)CO)C(=O)Cc2cc(NC(=O)Cc3cn(C)c4ccccc34)ccc2O[C@H]1CN(C)Cc1ccc(C(=O)Nc2ccccc2N)cc1 | inactive
C/C1=C2/[N]([Co+][OH])[C@H]([C@H](CC(N)=O)[C@@]2(C)CCC(=O)NC[C@@H](C)OP(=O)(O)O[C@H]2[C@@H](O)[C@@H](n3cnc4cc(C)c(C)cc43)O[C@@H]2CO)[C@]2(C)N=C(/C(C)=C3N=C(/C=C4N=C1[C@@H](CCC(N)=O)C/4(C)C)[C@@H](CCC(N)=O)[C@]\3(C)CC(N)=O)[C@@H](CCC(N)=O)[C@]2(C)CC(N)=O | active
C[C@H](CO)N1C[C@H](C)[C@H](CN(C)C)Oc2cc(C#C[C@@H](C)O)ccc2S1(=O)=O | inactive
COc1ccc(NC(=O)Nc2ccc3c(c2)C(=O)N([C@H](C)CO)C[C@@H](C)[C@H](CN(C)C(=O)Cc2ccccc2)OCCCC[C@H](C)O3)cc1 | inactive
C[C@@H]1CN([C@@H](C)CO)C(=O)c2cc(NC(=O)Nc3ccc4c(c3)OCO4)ccc2O[C@@H](C)CCCCO[C@@H]1CN(C)Cc1ccncc1 | inactive
O=C(C[C@@H]1C[C@H]2c3cc(NS(=O)(=O)c4ccc(F)cc4)ccc3O[C@H]2[C@@H](CO)O1)N1CCOCC1 | inactive
C[C@H]1CN([C@@H](C)CO)C(=O)Cc2cc(NC(=O)Nc3ccc(F)cc3)ccc2O[C@H]1CN(C)Cc1ccc(C(=O)Nc2ccccc2N)cc1 | active
CSC[C@H]1O[C@H](n2ccc3c(N)ncnc32)[C@@H](O)[C@H]1O | inactive
C[C@H]1CCCCO[C@H](CN(C)C(=O)c2ccccc2)[C@@H](C)CN([C@@H](C)CO)C(=O)c2cc(NC(=O)NC3CCCCC3)ccc2O1 | inactive
CC(C)NC(=O)Nc1ccc2c(c1)CC(=O)N([C@@H](C)CO)C[C@@H](C)[C@@H](CN(C)Cc1ccc(-c3ccccc3)cc1)O2 | inactive
CNC(=O)C[C@H]1CC[C@H]2[C@@H](COC[C@@H](O)CN2C(=O)Nc2ccc3c(c2)OCO3)O1 | inactive
C[C@H](CO)N1C[C@H](C)[C@H](CN(C)C(=O)NC2CCCCC2)OCCCC[C@H](C)Oc2ccc(NC(=O)Nc3ccc(F)cc3)cc2C1=O | inactive
COc1ccc(CN(C)C[C@H]2Oc3ccc(NS(=O)(=O)c4c(C)noc4C)cc3CC(=O)N([C@H](C)CO)C[C@H]2C)cc1 | inactive
C[C@H]1CN([C@@H](C)CO)C(=O)c2cc(NC(=O)Nc3ccc(F)cc3)ccc2O[C@H]1CN(C)Cc1ccc(C(=O)Nc2ccccc2N)cc1 | inactive
C[C@@H]1CN([C@@H](C)CO)C(=O)c2c(c3ccccc3n2C)-c2ccccc2CO[C@H]1CN(C)C(=O)NC1CCCCC1 | inactive

SMILES | cytotoxicity call
NCc1c(Cl)cccc1Cl | inactive
CN1CCN(C(=O)C[C@H]2CC[C@@H]3[C@@H](COc4ccc(NC(=O)C5CCCCC5)cc4C(=O)N3C)O2)CC1 | inactive
CS(=O)(=O)N1C[C@H]2CN(C(=O)c3cnccn3)C[C@@H]2C1 | inactive
CC(C)NC(=O)Nc1ccc2c(c1)C(=O)N([C@H](C)CO)C[C@H](C)[C@H](CN(C)Cc1ccc(C(F)(F)F)cc1)OCCCC[C@@H](C)O2 | inactive
C[C@@H]1CCCCO[C@H](CN(C)Cc2ccc(C(F)(F)F)cc2)[C@@H](C)CN([C@H](C)CO)C(=O)c2cc(NC(=O)CCC(F)(F)F)ccc2O1 | inactive
CC(C)NC(=O)Cn1ccc([N+](=O)[O-])n1 | inactive
C[C@H]1CN([C@@H](C)CO)C(=O)Cc2cc(NC(=O)CCN3CCOCC3)ccc2O[C@H]1CN(C)Cc1ccc(C(=O)O)cc1 | inactive
C[C@@H]1CN([C@@H](C)CO)C(=O)c2cc(NS(=O)(=O)c3ccc(Cl)cc3)ccc2O[C@@H]1CN(C)Cc1ccc(Cl)c(Cl)c1 | active
Cl.N#Cc1ccc2[nH]cc(CCCCN3CCN(c4ccc5oc(C(N)=O)cc5c4)CC3)c2c1 | active
Cc1noc(C)c1S(=O)(=O)N(C)C[C@@H]1OCCCC[C@H](C)Oc2ccc(NC(=O)Nc3ccc(C(F)(F)F)cc3)cc2C(=O)N([C@H](C)CO)C[C@H]1C | inactive
COc1ccc(S(=O)(=O)N(C)C[C@@H]2Oc3ccc(N(C)C)cc3C(=O)N([C@H](C)CO)C[C@H]2C)cc1 | inactive
CO[C@H]1CN(C)C(=O)c2ccc(NS(=O)(=O)c3cn(C)cn3)cc2OC[C@H](C)N(CC2CC2)C[C@H]1C | inactive
CCc1nc2ccc(C(=O)NCCCN3CCCC3=O)cn2c1N(CC)C(=O)NCCc1ccccc1 | inactive
CCNC(=O)C[C@H]1CC[C@@H]2[C@H](COC[C@@H](O)CN2C(=O)Nc2c(C)noc2C)O1 | inactive
O=C(C[C@@H]1C=C[C@@H](NC(=O)C2CC2)[C@H](CO)O1)NCCCN1CCOCC1 | inactive
C[C@@H]1CN([C@H](C)CO)C(=O)Cc2cc(NC(=O)Nc3cccc4ccccc34)ccc2O[C@H]1CN(C)Cc1ccc(C(F)(F)F)cc1 | inactive
COc1ccc([Si](C)(C)[C@H]2[C@H](CC(=O)N3CCC[C@H]3CO)O[C@@]3(C(=O)N(Cc4cccc(N5C(=O)c6cccc7cccc5c67)c4)c4ccccc43)[C@@H]2C)cc1 | inactive
Cc1noc(C)c1NC(=O)N[C@H]1C=C[C@@H](CC(=O)NCCCN(C)C)O[C@H]1CO | inactive
C[C@@H]1CN([C@H](C)CO)C(=O)c2cccc(NS(=O)(=O)c3ccc(F)cc3)c2O[C@@H]1CN(C)S(=O)(=O)c1cccs1 | inactive
COC(=O)c1c(CC[C@@H](CO)NC(=O)NCCn2cc(C3(O)CCCC3)nn2)oc(C(C)=O)c1C(=O)OC | inactive
C[C@@H]1CN([C@@H](C)CO)C(=O)c2cc(NC(=O)Nc3ccc(C(F)(F)F)cc3)ccc2O[C@@H]1CN(C)Cc1ccc2c(c1)OCO2 | active

SMILES | cytotoxicity call
Cc1noc(C)c1S(=O)(=O)Nc1ccc2c(c1)CC(=O)N([C@H](C)CO)C[C@@H](C)[C@H](CN(C)S(=O)(=O)c1ccc(F)cc1)O2 | inactive
CC(=O)NCCCC[C@@H]1NC(=O)[C@H]2C[C@@H](C(=O)NCCCC[N+](C)(C)C)[C@@H](c3cccc(OCCO)c3)N2C1=O | inactive
CCN(CC)CCOC(=O)C1(C2CCCCC2)CCCCC1.Cl | inactive
CCNC(=O)c1cccc(NS(C)(=O)=O)c1 | inactive
C[C@H]1CCCCO[C@H](CN(C)S(=O)(=O)c2ccc(Cl)cc2)[C@@H](C)CN([C@@H](C)CO)C(=O)c2cc(NC(=O)NC3CCCCC3)ccc2O1 | inactive
COc1ccc(NC(=O)N(C)C[C@H]2Oc3c(NC(=O)c4ccc(-c5nccs5)cc4)cccc3C(=O)N([C@@H](C)CO)C[C@@H]2C)cc1 | inactive
COc1ccccc1S(=O)(=O)N(C)C[C@@H]1Oc2cc(C#CCC(C)C)ccc2S(=O)(=O)N([C@H](C)CO)C[C@H]1C | inactive
Cc1noc(C)c1S(=O)(=O)Nc1ccc2c(c1)C(=O)N([C@H](C)CO)C[C@H](C)[C@@H](CN(C)Cc1ccccc1)OCCCC[C@@H](C)O2 | inactive
COc1ccc(S(=O)(=O)Nc2ccc3c(c2)C(=O)N([C@H](C)CO)C[C@H](C)[C@@H](CN(C)C(=O)c2ccccc2)OCCCC[C@@H](C)O3)cc1 | inactive
C[C@H]1CN([C@@H](C)CO)C(=O)CCCn2nncc2CO[C@@H]1CN(C)C(=O)Nc1ccccc1C(F)(F)F | inactive
C[C@@H]1CCCCO[C@H](CN(C)S(=O)(=O)c2cccs2)[C@H](C)CN([C@H](C)CO)C(=O)c2cc(NC(=O)C3CCCCC3)ccc2O1 | inactive
C[C@@H]1CN([C@H](C)CO)C(=O)c2cccc(NC(=O)c3nc4ccccc4s3)c2O[C@H]1CN(C)C(=O)Nc1ccc(F)cc1 | inactive
C[C@@H]1CCCCO[C@H](CN(C)S(=O)(=O)c2ccccc2)[C@@H](C)CN([C@H](C)CO)C(=O)c2cc(NC(=O)c3ccccc3)ccc2O1 | inactive
C[C@@H]1CN([C@H](C)CO)C(=O)c2cccc(NC(=O)C3CCCCC3)c2O[C@H]1CN(C)Cc1ccc(Cl)c(Cl)c1 | inactive
C[C@@H]1CN([C@@H](C)CO)C(=O)Cc2cc(NS(=O)(=O)c3ccc(F)cc3)ccc2O[C@@H]1CN(C)S(=O)(=O)c1ccc(F)cc1 | inactive
CN1C(=O)c2cc(NC(=O)C3CCOCC3)ccc2OC[C@H]2O[C@H](CC(=O)NCc3ccccc3F)CC[C@H]21 | inactive
C[C@H]1CN([C@@H](C)CO)C(=O)c2cc(NC(=O)CCN3CCOCC3)ccc2O[C@@H]1CN(C)S(=O)(=O)c1cn(C)cn1 | inactive
C[C@H](CO)N1C[C@H](C)[C@H](CN(C)Cc2ccc(C(=O)O)cc2)Oc2ccc(NC(=O)Nc3ccc(C(F)(F)F)cc3)cc2C1=O | inactive
COc1ccccc1S(=O)(=O)N[C@@H]1C=C[C@@H](CC(=O)N2CCN(C)CC2)O[C@@H]1CO | inactive
Cc1noc(C)c1NC(=O)Nc1ccc2c(c1)CC(=O)N([C@@H](C)CO)C[C@@H](C)[C@@H](CN(C)Cc1ccc(-c3ccccc3)cc1)O2 | active
O=C1O[C@H](c2ccccc2)[C@H](c2ccccc2)N2[C@H]1[C@@H](C(=O)O)[C@]1(C(=O)Nc3ccc(C#CC4=CCCCC4)cc31)[C@H]2c1ccccc1OCCO | active
